The values below come from ChEMBL document CHEMBL2218924, “A broad activity screen in support of a chemogenomic map for kinase signalling research and drug discovery” (Biochem J, 2013).

One may read the residual activity as the signal under treatment as a percentage of the control signal.

The target in this assay is T1, Testis-specific serine/threonine-protein kinase 2 (Homo sapiens) (UniProt Q96PF2).
T1 sequence (whole entry): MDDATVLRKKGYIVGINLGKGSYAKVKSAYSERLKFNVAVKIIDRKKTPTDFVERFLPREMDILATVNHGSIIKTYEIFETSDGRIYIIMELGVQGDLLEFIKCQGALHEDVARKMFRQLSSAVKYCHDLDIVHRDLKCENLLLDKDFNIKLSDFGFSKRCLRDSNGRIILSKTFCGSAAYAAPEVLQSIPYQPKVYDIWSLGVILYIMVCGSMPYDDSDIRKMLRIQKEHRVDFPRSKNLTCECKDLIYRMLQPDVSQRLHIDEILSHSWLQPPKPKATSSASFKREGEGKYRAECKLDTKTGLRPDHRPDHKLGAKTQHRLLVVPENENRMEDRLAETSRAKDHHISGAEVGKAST
The settings on record: at 1 µM.
`COc1cc2ncnc(Nc3ccc(NC(=O)c4ccccc4)cc3)c2cc1OC`: the residual activity turned out to be 106%.

`Ic1cccc(CSc2nnc(-c3ccncc3)o2)c1`: the residual activity is 87%. Regarding `CO[C@H]1[C@@H](OC)C[C@H](C)[C@@H](OC)C2=CC(=O)C=C(NC(=O)/C(C)=C/C=C/[C@H](OC)[C@@H](OC(N)=O)/C(C)=C/[C@@H]1C)C2=O`, the residual activity came out at 97%. The value for `O=C1NC(=O)c2cc(Nc3ccc(F)cc3)c(Nc3ccc(F)cc3)cc21` was 91%; that for `CCN(CC)CCNC(=O)c1c(C)[nH]c(/C=C2\C(=O)Nc3ccc(Cl)cc32)c1C` was 62%; that for `COc1ccc(Cl)cc1NC(=O)Nc1cc(C)nc2ccccc12` was 100%.

Consider `CCCCc1c(-c2ccc(O)cc2)[nH]c2nccnc12`, for which the residual activity is 94%. Take `COc1cc2ncnc(Nc3ccc(O)c(Br)c3)c2cc1OC`: the residual activity worked out at 93%. `O=C1NC(=O)c2c1c1c3ccccc3[nH]c1c1[nH]c3cc(Br)ccc3c21`: the residual activity was determined as 102%. In the case of `Cn1c2ccccc2c2c3c(c4c5ccccc5n(CCC#N)c4c21)CNC3=O`, the residual activity was found to be 64%. For `Nc1nc(Nc2ccc(S(N)(=O)=O)cc2)nn1C(=S)Nc1c(F)cccc1F` the value was 61%; for `O=C(NC(NC(=S)Nc1ccc(F)c([N+](=O)[O-])c1)C(Cl)(Cl)Cl)C(c1ccccc1)c1ccccc1` (stereo not given), 102%.

On to `C[C@@H](N)[C@H]1CC[C@H](C(=O)Nc2ccncc2)CC1`, for which the residual activity came to 102%. For `Oc1ccc(-c2nc(-c3ccc(F)cc3)c(-c3ccncc3)[nH]2)cc1` the value was 103%; for `Cc1cncc2cccc(S(=O)(=O)N3CCCN(C(=O)CN)C[C@H]3C)c12`, 80%; for `CC(C)c1nn(-c2c(Cl)cccc2Cl)c2nc(Cc3ccc(OCCO)cc3)[nH]c(=O)c12`, 93%. The value for `Oc1cccc(-c2nc(N3CCOCC3)c3oc4ncccc4c3n2)c1` was 93%; that for `CC(C)(C)n1nc(Cc2cccc3ccccc23)c2c(N)ncnc21` was 104%; that for `O=[N+]([O-])c1ccc(-c2nc(-c3ccc(F)cc3)c(-c3ccncc3)[nH]2)cc1` was 100%. The value for `CC(=O)c1ccc(N2CCOCC2)cc1O` was 89%; that for `Oc1ccc(Nc2nc(-c3ccc(Cl)cc3)cs2)cc1` was 101%; that for `Cc1ccc(S(=O)(=O)/C=C/C#N)cc1` was 92%. Turning to `O=c1cc(N2CCNCC2)oc2c(-c3ccccc3)cccc12`, the residual activity is 92%. The value for `Oc1n[nH]c2nnc(-c3c(-c4ccccc4)nn4ccccc34)cc12` was 95%; that for `Nc1cccc(-c2cc3c(Oc4cccc(O)c4)ncnc3[nH]2)c1` was 82%; that for `O=C(Nc1nc2ccccc2n1CCN1CCOCC1)c1cccc([N+](=O)[O-])c1` was 102%. On to `Cn1sc(=O)n(Cc2ccccc2)c1=O`, for which the residual activity came to 88%.

On to `c1ccc(-c2n[nH]cc2-c2ccnc3ccccc23)nc1`, for which the residual activity came to 96%. `COc1cc2ncnc(N3CCN(C(=O)Nc4ccc(Oc5ccccc5)cc4)CC3)c2cc1OC`: the residual activity amounted to 96%. For the compound `c1ccc2c(-c3ccncc3)c[nH]c2c1`, the residual activity stood at 100%. On to `Cc1nc2cc3nc(-c4cccs4)cnc3cc2n1C`, for which the residual activity came out at 104%. For `O=C1Nc2cc(Br)ccc2/C1=C1/Nc2ccccc2/C1=N\O` the value was 73%; for `Cn1nc2c3c(cccc31)C(=O)c1ccccc1-2`, 79%; for `CC(C)n1cnc2/c(=N/c3cccc(Cl)c3)nc(NCCO)[nH]c21`, 88%. On to `O=c1cc(-c2cccc3c2Sc2ccccc2S3)oc(N2CCOCC2)c1`, for which the residual activity turned out to be 112%.

For `N#C/C(=C(\N)Sc1ccc(N)cc1)c1ccccc1C(F)(F)F`, the residual activity turned out to be 62%.

For `COc1cc2nccc(Oc3ccc(NC(=S)NC(=O)c4ccccc4C)cc3)c2cc1OC`, the residual activity is 94%. The value for `Cc1ccc(NC2=CC(=O)c3sc(C)nc3C2=O)cc1` was 93%; that for `CO[C@H]1C[C@@H]2CC[C@@H](C)[C@@](O)(O2)C(=O)C(=O)N2CCCC[C@H]2C(=O)O[C@H]([C@H](C)C[C@@H]2CC[C@@H](O)[C@H](OC)C2)CC(=O)[C@H](C)/C=C(\C)[C@@H](O)[C@@H](OC)C(=O)[C@H](C)C[C@H](C)/C=C/C=C/C=C/1C` was 90%; that for `COc1cc2ncc(-c3ccccc3)nc2cc1OC` was 76%.
